The source of these data is PubChem BioAssay (NCATS).

One assay relates to MKL-1. As to the kind of experiment: qHTS assay to identify novel small-molecules to repurpose for Merkel cell carcinoma treatment (AID 1296009). Further: nearly all actives have a fitted effect of over 60% in size. Particulars: MCC and control cell lines, CellTiter-Glo viability, 72 h; series mostly up to 46 µM. Summed up:
(§1)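 Luminescence from CellTiter-Glo, read 10 min after addition at room temperature, reported viability following a 72 hr, 37 degree celsius treatment with NPC or MIPE compounds in titration; values normalized to plate controls.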

The next assay concerns MKL-2. The assay is described as above. Particulars: MCC and control cell lines, CellTiter-Glo viability, 72 h; series mostly up to 46 µM. In outline:
as §1
(In general: Cellular ATP, detected with luciferase, serves as a proxy for viable cell number.)

The next assay concerns NIH3T3. Described as above. Particulars: MCC and control cell lines, CellTiter-Glo viability, 72 h; at 44.8 µM (top of the series) unless noted. Summed up:
as §1

The subject of another assay is UISO. Described as above. To be noted: MCC and control cell lines, CellTiter-Glo viability, 72 h; series mostly up to 46 µM. Summed up: as §1
A further assay deals with WaGa. The description is as above. Particulars: MCC and control cell lines, CellTiter-Glo viability, 72 h; series mostly up to 46 µM. In outline: as §1
Another assay concerns C33A. The assay can be described thus: Primary qHTS to identify gynecologic anti-cancer compounds using libraries of approved drugs and bioactive compounds (AID 1345084). Further: nearly all actives have a fitted effect of over 55% in size. Particulars: Gynecologic cancer cell panel viability, ATPlite luminescence, 48 h; series mostly up to 57.5 µM. Summed up:
(§2)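 Cells, 1,000 per well, were allowed to settle for 16 h at 37 C before compound addition. Five concentrations were tested for 48 h, and viability was read by ATPlite luminescence after 15 min at room temperature.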

The subject of another assay is CAOV3. Described as above. Particulars: Gynecologic cancer cell panel viability, ATPlite luminescence, 48 h; series mostly up to 57.5 µM. In outline: as §2
A further assay concerns CASKI. Described as above. To be noted: Gynecologic cancer cell panel viability, ATPlite luminescence, 48 h; series mostly up to 57.5 µM. Summed up: as §2
In a further assay the test system is Es-2. Described as above. Particulars: Gynecologic cancer cell panel viability, ATPlite luminescence, 48 h; series mostly up to 57.5 µM. Summed up: as §2
For another assay, the system named is HeLa. The assay is described as above. To be noted: Gynecologic cancer cell panel viability, ATPlite luminescence, 48 h; series mostly up to 57.5 µM. Summed up: as §2
Another assay deals with Hek293T. Described as above. To be noted: Gynecologic cancer cell panel viability, ATPlite luminescence, 48 h, control line for the selectivity index; series mostly up to 57.5 µM. In outline: as §2
The next assay relates to JEG-3. The assay is described as above. Particulars: Gynecologic cancer cell panel viability, ATPlite luminescence, 48 h; series mostly up to 57.5 µM. Summed up: as §2
A further assay concerns OV90. Described as above. To be noted: Gynecologic cancer cell panel viability, ATPlite luminescence, 48 h; series mostly up to 57.5 µM. In outline:
as §2

For the next assay, the system named is PA-1. The assay is described as above. Particulars: Gynecologic cancer cell panel viability, ATPlite luminescence, 48 h; series mostly up to 57.5 µM. In outline: as §2
The next assay has as its system SKOV3. The assay is described as above. Particulars: Gynecologic cancer cell panel viability, ATPlite luminescence, 48 h; series mostly up to 57.5 µM. Summed up:
as §2

The next assay concerns Tov-21-G. The description is as above. Particulars: Gynecologic cancer cell panel viability, ATPlite luminescence, 48 h; series mostly up to 57.5 µM. Summed up:
as §2

The subject of another assay is Tov112D. Described as above. To be noted: Gynecologic cancer cell panel viability, ATPlite luminescence, 48 h; series mostly up to 57.5 µM. In outline: as §2
Assay [1] in a line: Drug repurposing screens with cells derived from glioblastoma tumor samples (AID 1345199). Further: nearly all actives have a fitted effect of over 40% in size. Particulars: GBM patient neurospheres viability, ATP luminescence, 48 h. Summed up:
(§3)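 Primary testing used CD133+ neurospheres from four GBM patients, seven concentrations, 48 h exposure and ATP-based viability; confirmation added three slower-growing patient lines.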

For a further assay, the system named is astro. Described as above. To be noted: viability, ATP luminescence, 48 h; series mostly up to 45.9 µM. In outline:
as §3

The mark [2] stands for this setting: at 45.9 µM (top of the series), tumour line B.
Where [3] appears, read: at 45.9 µM (top of the series), tumour line D.
[4] abbreviates: at 46.1 µM (top of the series), tumour line C.
[5] abbreviates: at 20 µM (top of the series), tumour line C.
[6] abbreviates: at 21.2 µM (top of the series), tumour line B.
The mark [7] stands for this setting: at 21.2 µM (top of the series), tumour line D.
Setting [8] is: at 46 µM (top of the series), tumour line A.

Results filed as inconclusive are left out. Unmarked numbers belong to inactive results. Calls of active or inactive are those of the source. The call rests on the fitted dose curve; in most records, active means well fitted curve in the direction sought with a large enough effect; inconclusive means small, poorly fitted or top-dose-only effect, or another doubt; inactive means no such curve, though single readings can be large; an effect the other way counts as inactive or inconclusive.
On the % scale 0 is the no-effect control and ±100 the full control effect; potency means the concentration at half of the fitted maximal effect.

Turning to `CNS(=O)(=O)CCc1ccc2[nH]cc(C3CCN(C)CC3)c2c1`, the Potency result in the assay on MKL-1, with MKL-2, with UISO, with WaGa, with C33A and with CAOV3 was “inactive” in each case. The Potency entry with CASKI, with Es-2, with HeLa, in the assay with Hek293T, in the assay with JEG-3 and in the assay on OV90 was “inactive” in each case. Moreover, the Potency entry in the assay with PA-1, in the assay with SKOV3, with Tov-21-G, in the assay on Tov112D and in the assay on astro was “inactive” in each case. In the assay on NIH3T3, the call was inactive. In addition, the activity, negative = cell killing is -8.38% in [1] (setting [2]), 2.37% in assay [1] (setting [3]) and 9.59% in [1] (setting [4]).
On to `Nc1ccc(S(=O)(=O)Nc2ccccn2)cc1`, for which the Potency entry with MKL-1, in the assay on MKL-2, in the assay on UISO, in the assay with WaGa, with C33A and in the assay with CAOV3 was “inactive” each time. For the same compound, the Potency entry in the assay with CASKI, in the assay with Es-2, with HeLa, in the assay on Hek293T, with JEG-3 and with OV90 was “inactive” throughout. For the same compound, the Potency entry with PA-1, with SKOV3, in the assay with Tov-21-G, with Tov112D and in the assay on astro was “inactive” each time. In addition, the compound was called inactive in the assay on NIH3T3. Moreover, the activity, negative = cell killing in [1] (setting [5]) was -7.01%; in [1] (setting [6]), 0.146%; in [1] (setting [7]) it was 5.31%; in assay [1] (at 21.3 µM (top of the series), tumour line A), -9.41%.
Take `COc1cc2nc(N3CCCN(C)CC3)nc(NC3CCN(Cc4ccccc4)CC3)c2cc1OC`: the Potency with MKL-1 is 2960 nM (active); in the assay on MKL-2, 1320 nM (active); in the assay on UISO, 14800 nM (active).
For the compound `Cc1cccc(N(C)C(=S)Oc2ccc3ccccc3c2)c1`, the Potency entry in the assay on MKL-1, in the assay on MKL-2, in the assay on UISO, with WaGa, in the assay with C33A and in the assay with CAOV3 was “inactive” each time. In addition, the Potency result in the assay on CASKI, in the assay on Es-2, in the assay with HeLa, in the assay with Hek293T, in the assay with OV90 and with PA-1 was “inactive” throughout. Besides, the Potency result in the assay with SKOV3, in the assay with Tov-21-G, with Tov112D and with astro was “inactive” each time. The activity, negative = cell killing in assay [1] (setting [5]) is -6.63%; in [1] (setting [6]), -15.9%; in assay [1] (setting [7]), -7.02%.
For the compound `COC(=O)Nc1nc2ccc(Sc3ccccc3)cc2[nH]1`, the Potency in the assay on MKL-2 was 3320 nM (active); with Es-2, 2820 nM (active); with HeLa it was 2240 nM (active); in the assay with OV90 it was 10000 nM (active); with PA-1, 1410 nM (active); in the assay on Tov-21-G it was 2820 nM (active). The Potency in the assay on Tov112D was 1410 nM (active); in [1] (tumour line A), 224 nM (active); with astro it was 631 nM (active). Moreover, the activity, negative = cell killing in [1] (setting [5]) was -28.6%.
For `CO[C@@]12[C@H](COC(N)=O)C3=C(C(=O)C(C)=C(N)C3=O)N1C[C@@H]1N[C@@H]12`, the Potency result with C33A and in the assay on astro was “inactive” in each case. Also, the Potency with CAOV3 was 3550 nM (active); in the assay on CASKI, 8910 nM (active); in the assay with Es-2, 4470 nM (active); with OV90, 17800 nM (active); in the assay with Tov-21-G it was 14100 nM (active); with Tov112D, 794 nM (active). In addition, the activity, negative = cell killing in assay [1] (setting [2]) is -14.3%; in [1] (setting [3]) it was -12.4%; in [1] (setting [8]), -9.83%; in [1] (setting [4]), -16.3%.
For the compound `CC1(C)[C@H](C(=O)O)N2C(=O)C[C@H]2S1(=O)=O`, the Potency entry in the assay with C33A, in the assay on CAOV3, in the assay with CASKI, with Es-2, with HeLa and in the assay with Hek293T was “inactive” throughout. The Potency entry with JEG-3, in the assay on OV90, with PA-1, in the assay on SKOV3, with Tov-21-G and in the assay with Tov112D was “inactive” throughout. The Potency result in the assay with astro was “inactive”. Further, the activity, negative = cell killing in [1] (setting [2]) was 1.79%; in assay [1] (setting [3]) it was -3.83%; in assay [1] (setting [8]), -4.41%; in assay [1] (setting [4]), 9.89%.
